Compounds without any hit were thinned out: in the full panel of roughly 83,000, 20% have a hit.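 Single-concentration screen, 48 h exposure, 96-well plates. Endpoint: percent growth. Below 10 = active.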 Unmarked numbers belong to inactive results. Activity calls are given as the source filed them.

Test systems include NCI-H23 lung; NCI-H226 lung; NCI-H322M lung; HOP-62 NSCLC; NCI-H460 lung; HOP-92 NSCLC; NCI-H522 lung; A549/ATCC NSCLC; 786-0 renal; COLO 205 colon.
What all share (assay): NCI-60 one-dose screen, 48 h (100 = growth as untreated, 0 = no growth, -100 = all killed)
What all share (conditions): 10 µM unless noted

Turning to `O=c1[nH]c(-c2ccccc2)nc(CN2CCCCC2)c1O`, the growth was 103% in the test on NCI-H23 lung; 108% with NCI-H226 lung; 136% in the test on NCI-H322M lung; 112% in the test on HOP-62 NSCLC; 109% in the test with NCI-H460 lung; 92.8% in the test with HOP-92 NSCLC. For the same compound, the growth in the test with NCI-H522 lung was 116%; with A549/ATCC NSCLC, 111%; with 786-0 renal, 102%; with COLO 205 colon, 113%.

For the compound `O=c1cc(Cc2ccc([N+](=O)[O-])cc2)[nH]c(=O)[nH]1`, the growth in the test on NCI-H23 lung was 99.2%; in the test with NCI-H226 lung it was 107%; with NCI-H322M lung, 112%; in the test with HOP-62 NSCLC it was 93.3%; in the test on NCI-H460 lung it was 109%; in the test on HOP-92 NSCLC, 96.1%. For the same compound, the growth is 90.5% with NCI-H522 lung, 106% in the test with A549/ATCC NSCLC, 98.9% in the test with 786-0 renal and 100% in the test with COLO 205 colon.

`Nc1nnc(-c2ccc3ccccc3c2O)o1`: the growth with NCI-H23 lung was 85.3%; in the test on NCI-H226 lung, 94.8%; in the test on NCI-H322M lung, 88%; in the test on HOP-62 NSCLC, 89.8%; with NCI-H460 lung, 92.6%; with HOP-92 NSCLC, 83%. In addition, the growth in the test on NCI-H522 lung is 85.1%; in the test with A549/ATCC NSCLC, 93.5%; with 786-0 renal, 104%; with COLO 205 colon, 99.5%.

Consider `C=C[C@@H]1C[C@H](O)Cc2ccccc2N1`, for which the growth with NCI-H23 lung was 104%; with NCI-H226 lung it was 111%; in the test with NCI-H322M lung, 125%; with HOP-62 NSCLC, 99.2%; in the test with NCI-H460 lung, 107%; with HOP-92 NSCLC, 137%. The growth was 121% with NCI-H522 lung, 95.4% in the test on A549/ATCC NSCLC, 112% in the test with 786-0 renal and 117% with COLO 205 colon.

On to `COc1cc(C2CC(c3ccc4c(c3)OCO4)=NN2C=O)cc(OC)c1OC` (stereo not given), for which the growth in the test with NCI-H23 lung was 59.9%; with NCI-H226 lung it was 58.3%; in the test on NCI-H322M lung it was 14.1%; with HOP-62 NSCLC it was 36.7%; in the test on NCI-H460 lung, 15.3%; with HOP-92 NSCLC it was 74.6%. Besides, the growth is -3.85% (active) in the test with NCI-H522 lung, 46.2% with A549/ATCC NSCLC, 37.4% with 786-0 renal and 12.6% in the test with COLO 205 colon.

On to `COc1cc2c(cc1OCCCCCn1c3ccccc3c3ccccc31)N=C[C@@H]1CCCN1C2=O`, for which the growth was -25.5% (active) with NCI-H23 lung; -91.8% (active) with NCI-H226 lung; 16.2% with NCI-H322M lung; -38.5% (active) with HOP-62 NSCLC; -84.3% (active) with NCI-H460 lung; -65.5% (active) in the test with HOP-92 NSCLC. Further, the growth was -22.3% (active) in the test with NCI-H522 lung, -66.9% (active) in the test with A549/ATCC NSCLC, -92.9% (active) with 786-0 renal and -85.9% (active) in the test with COLO 205 colon.

With `C=C[C@@H]1C[C@@H]2Cc3cc(F)ccc3N1O2`, the growth in the test with NCI-H23 lung is 103%; in the test on NCI-H226 lung it was 120%; in the test on NCI-H322M lung, 137%; in the test with HOP-62 NSCLC, 102%; with NCI-H460 lung, 112%; with HOP-92 NSCLC, 105%. The growth in the test on NCI-H522 lung is 98.7%; in the test on A549/ATCC NSCLC, 95.3%; in the test with 786-0 renal it was 111%; in the test on COLO 205 colon, 123%.

`COc1ccc(CNCCCN2C(=O)c3ccc4c5c(ccc(c35)C2=O)C(=O)N(CCCNCCCCNCCCN)C4=O)c(OC)c1OC`: the growth with NCI-H23 lung was 23.1%; in the test on NCI-H226 lung, 23.8%; in the test with NCI-H322M lung, 30.4%; with HOP-62 NSCLC, 19.3%; in the test on NCI-H460 lung, 19.6%; in the test on HOP-92 NSCLC it was 51.7%. Also, the growth is 1.57% (active) with NCI-H522 lung, 25.3% with A549/ATCC NSCLC, 22.4% in the test on 786-0 renal and -86.1% (active) in the test on COLO 205 colon.

`COc1ccc(CCNC2=CC(=O)CCC2)cc1OC`: the growth in the test on NCI-H23 lung was 92.5%; with NCI-H226 lung, 95%; with NCI-H322M lung, 110%; in the test on HOP-62 NSCLC, 104%; in the test with NCI-H460 lung it was 111%; in the test with HOP-92 NSCLC it was 92.8%. Moreover, the growth in the test on NCI-H522 lung is 102%; in the test with A549/ATCC NSCLC, 105%; with 786-0 renal, 107%; in the test on COLO 205 colon, 103%.

Turning to `CCCCCCCCCCCCCCCCNC(=O)OC(C)C`, the growth in the test on NCI-H23 lung was 54.1%; with NCI-H226 lung, 69.1%; with NCI-H322M lung, -20.9% (active); in the test with HOP-62 NSCLC, 40.5%; in the test with NCI-H460 lung, 2.2% (active); with HOP-92 NSCLC, 53%. Further, the growth is -54.3% (active) in the test on NCI-H522 lung, 10.3% with A549/ATCC NSCLC, 83.9% in the test with 786-0 renal and -29.6% (active) in the test with COLO 205 colon.

Regarding `Cn1c(=O)cc(NC(=O)CN2CCN(c3cc4c(cc3F)c(=O)c(C(=O)O)cn4C3CC3)CC2)[nH]c1=O`, the growth in the test with NCI-H23 lung was 99.9%; in the test on NCI-H226 lung it was 95.5%; in the test on NCI-H322M lung it was 102%; in the test on HOP-62 NSCLC, 98.9%; in the test on NCI-H460 lung, 105%; in the test on HOP-92 NSCLC, 99.8%. The growth is 91.7% with NCI-H522 lung, 98.8% in the test on A549/ATCC NSCLC, 102% in the test on 786-0 renal and 106% in the test with COLO 205 colon.

As to `O=C(O)c1nc(-c2ccccc2)oc1N1CCOCC1`, the growth with NCI-H23 lung is 98%; in the test on NCI-H226 lung it was 103%; with NCI-H322M lung, 91.8%; with HOP-62 NSCLC, 97%; with NCI-H460 lung, 102%; with HOP-92 NSCLC, 84.6%. Further, the growth was 95.9% with NCI-H522 lung, 100% in the test with A549/ATCC NSCLC, 97.5% in the test on 786-0 renal and 102% in the test on COLO 205 colon.

`COc1ccc(Cn2cc3c(c2-c2cc(OC)c(OC)c(OC)c2)CCc2cnoc2-3)cc1`: the growth is 22.8% with NCI-H23 lung; 19.8% in the test on NCI-H226 lung; 35.8% in the test on NCI-H322M lung; 64.2% with HOP-62 NSCLC; 4.4% (active) in the test with NCI-H460 lung; 77.1% in the test with HOP-92 NSCLC. The growth was 24.7% in the test on NCI-H522 lung, 25.2% with A549/ATCC NSCLC, 36.3% in the test with 786-0 renal and -27.7% (active) in the test on COLO 205 colon.

Values taken from PubChem BioAssay (NCI).
